# Data as given in PubChem BioAssay (NCI).
# This is part of a sample that, as a whole, favours compounds with a hit. Of some 79,000 tested, about 15% had one in any assay. Calls of active or inactive are those of the source. Cut-off read from the data, not from the text of the source: active = growth inhibition above about 70%; inactive = the rest.
# Test: NCI Yeast Anticancer Drug Screen. Data for the sgs1 strain (AID 173);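 note: 0% = growth of vehicle-only control cultures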
# Conditions: S. cerevisiae sgs1 mutant, stronger effect = higher value
# Description: Growth inhibition of yeast strains with defined genetic alterations is measured as a screen for potential anti-cancer activity. Selected strains with alterations in DNA damage repair or cell cycle control were exposed to compounds and growth inhibition was measured relative to vehicle treated controls. The strain used in this assay is sgs1
SMILES,growth inhibition (at 1.2 µM),growth inhibition (at 3.7 µM),growth inhibition (at 11.0 µM),growth inhibition (at 33.0 µM),growth inhibition (at 100.0 µM)
CC(=O)CC(=O)/C=C/c1cccs1,-18% (inactive),-8% (inactive),26% (inactive),30% (inactive),93% (active)
O=C(/C=C\c1ccc([N+](=O)[O-])o1)Nc1ccc(Cl)cc1,81% (active),94% (active),98% (active),98% (active),95% (active)
CCN(CC)CC(O)c1cc(-c2ccc(Cl)cc2)nc2c(-c3ccccc3)cccc12 (stereo not given),-1% (inactive),3% (inactive),98% (active),98% (active),96% (active)
COc1ccc(N=N/C(=N\NC(=O)c2cc(Br)ccc2O)c2ccc(N(CCC#N)CCC#N)cc2OC)cc1,34% (inactive),37% (inactive),33% (inactive),42% (inactive),71% (active)
CCN(CC)N=Nc1c(C(N)=O)n[nH]c1C,-1% (inactive),-1% (inactive),-2% (inactive),9% (inactive),43% (inactive)
CCC(=O)N(c1ccccc1)C(C)CN1CCC(O)(c2cccc(C(F)(F)F)c2)CC1 (stereo not given),2% (inactive),10% (inactive),20% (inactive),60% (inactive),94% (active)
N#C/C(=C1C=C(Br)/C(=N\O)C=C\1Cl)c1cccc2ccccc12,15% (inactive),18% (inactive),82% (active),92% (active),95% (active)
Cc1c2cc[n+](CCN3CCCCC3)cc2c(C)c2c1[nH]c1ccc(O)cc12,-1% (inactive),-2% (inactive),1% (inactive),12% (inactive),94% (active)
